# Shown is part of a subset that was picked to be rich in the strongest signals.
# Legend:
# Test in all cases: glycan array binding signal (z-score within array); higher = stronger binding
# Conditions in all cases: glycan notation: IUPAC condensed, linker removed
# Gal4S(b1-4)GlcNAc = biological target: Gal4S(b1-4)GlcNAc
# How it was run: (§1)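 Glycan array binding is given as a within-array Z-score, which can be read as non-binding when negative. The arrays, 3228 of them, came from the Consortium for Functional Glycomics database and were retained only where the protein sequence was available. Z-scores were averaged across arrays of the same protein sequence at different concentrations or buffers and across linkers.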
# Gal6S(b1-4)GlcNAc6S = biological target: Gal6S(b1-4)GlcNAc6S
# How it was run: as §1
# [1] = biological target: GalNAc(b1-3)Gal(a1-4)Gal(b1-4)GlcNAc(b1-3)Gal(b1-4)Glc
# How it was run: as §1
# GalNAc4S6S(b1-4)GlcNAc = biological target: GalNAc4S6S(b1-4)GlcNAc
# How it was run: as §1
# Glc(b1-4)Glc = biological target: Glc(b1-4)Glc
# How it was run: as §1
# GlcA(b1-6)Gal = biological target: GlcA(b1-6)Gal
# How it was run: as §1
# [2] = biological target: GlcNAc(a1-4)Gal(b1-4)GalNAc
# How it was run: as §1
# [3] = biological target: GlcNAc(b1-2)[GlcNAc(b1-6)]Man(a1-6)[GlcNAc(b1-2)Man(a1-3)]Man(b1-4)GlcNAc(b1-4)GlcNAc
# How it was run: as §1
# [4] = biological target: GlcNAc(b1-2)[GlcNAc(b1-6)]Man(a1-6)[GlcNAc(b1-4)][GlcNAc(b1-2)Man(a1-3)]Man(b1-4)GlcNAc(b1-4)GlcNAc
# How it was run: as §1
# [5] = biological target: GlcNAc(b1-4)GlcNAc(b1-4)GlcNAc(b1-4)GlcNAc(b1-4)GlcNAc(b1-4)GlcNAc
# How it was run: as §1
# Kdn(a2-3)Gal(b1-3)GalNAc = biological target: Kdn(a2-3)Gal(b1-3)GalNAc
# How it was run: as §1
# [6] = biological target: Man(a1-2)Man(a1-3)[Man(a1-6)]Man(a1-6)[Man(a1-2)Man(a1-3)]Man(b1-4)GlcNAc(b1-4)GlcNAc
# How it was run: as §1
# [7] = biological target: Neu5Ac(a2-3)Gal(b1-3)GlcNAc6S
# How it was run: as §1
# [8] = biological target: Neu5Ac(a2-3)Gal(b1-3)[GlcNAc(b1-6)]GalNAc
# How it was run: as §1
# [9] = biological target: Neu5Ac(a2-3)Gal(b1-3)[Neu5Ac(a2-6)]GlcNAc(b1-3)[Fuc(a1-3)[Gal(b1-4)]GlcNAc(b1-6)]Gal(b1-4)Glc
# How it was run: as §1
# Neu5Ac(a2-3)Gal(b1-4)Glc = biological target: Neu5Ac(a2-3)Gal(b1-4)Glc
# How it was run: as §1
# [10] = biological target: Neu5Ac(a2-3)Gal(b1-4)GlcNAc(b1-2)Man
# How it was run: as §1
# [11] = biological target: Neu5Ac(a2-3)Gal(b1-4)GlcNAc(b1-3)Gal(b1-4)GlcNAc(b1-2)Man(a1-3)[Neu5Ac(a2-3)Gal(b1-4)GlcNAc(b1-3)Gal(b1-4)GlcNAc(b1-2)Man(a1-6)]Man(b1-4)GlcNAc(b1-4)GlcNAc
# How it was run: as §1
# [12] = biological target: Neu5Ac(a2-3)Gal(b1-4)GlcNAc(b1-3)Gal(b1-4)GlcNAc(b1-3)Gal(b1-4)GlcNAc(b1-2)Man(a1-3)[Neu5Ac(a2-3)Gal(b1-4)GlcNAc(b1-3)Gal(b1-4)GlcNAc(b1-3)Gal(b1-4)GlcNAc(b1-2)Man(a1-6)]GalNAc
# How it was run: as §1
# [13] = biological target: Neu5Ac(a2-3)Gal(b1-4)GlcNAc(b1-3)[Neu5Ac(a2-3)Gal(b1-4)GlcNAc(b1-6)]GalNAc
# How it was run: as §1
# [14] = biological target: Neu5Ac(a2-3)Gal(b1-4)[Fuc(a1-3)]GlcNAc(b1-2)Man
# How it was run: as §1
# [15] = biological target: Neu5Ac(a2-6)Gal(b1-4)GlcNAc(b1-2)Man(a1-3)[GlcNAc(b1-2)Man(a1-6)]Man(b1-4)GlcNAc(b1-4)GlcNAc
# How it was run: as §1
# [16] = biological target: Neu5Ac(a2-6)Gal(b1-4)GlcNAc(b1-2)Man(a1-3)[Neu5Ac(a2-3)Gal(b1-4)GlcNAc(b1-2)Man(a1-6)]Man(b1-4)GlcNAc(b1-4)GlcNAc
# How it was run: as §1
# [17] = biological target: Neu5Ac(a2-6)Gal(b1-4)GlcNAc(b1-2)Man(a1-3)[Neu5Ac(a2-6)Gal(b1-4)GlcNAc(b1-2)Man(a1-6)]Man(b1-4)GlcNAc(b1-4)[Fuc(a1-6)]GlcNAc
# How it was run: as §1
# [18] = biological target: Neu5Ac(a2-6)Gal(b1-4)GlcNAc6S
# How it was run: as §1
# [19] = biological target: Neu5Ac(a2-6)GlcNAc(b1-4)GlcNAc(b1-4)GlcNAc
# How it was run: as §1
# [20] = biological target: Neu5Ac(a2-8)Neu5Gc(a2-3)Gal(b1-4)GlcNAc
# How it was run: as §1
# [21] = biological target: Neu5Ac9Ac(a2-3)Gal(b1-4)GlcNAc
# How it was run: as §1
# [22] = biological target: Neu5Ac9Ac(a2-6)Gal(b1-4)GlcNAc
# How it was run: as §1
# [23] = biological target: Neu5Gc(a2-3)Gal(b1-4)GlcNAc
# How it was run: as §1
binder,measurement,setting,value
Epa2 (Candida glabrata) (protein) MGSSHHHHHHSSGLVPRGSHMASSKDPTSFPMGCSPQVLKTQPGLAVKLYSYGHPVPGCAYNTYQYPDFPRSGYKKERKLADITGVNGRIDIDLKPNDPCRVLSGNLPSNYNYQNTLTYTNFTMILYGYFQPKVTGYHTFNLEADDLLFMNLGAGNAFDCCRAESTLDNFGNYQSYSIWGTDKATADLTVFLVSGIYYPIRLFYVNRDNNAVLDFSFSTEFNKEIIHDFTSYFFSASDEEQCPGNI,glycan array binding signal (z-score),Gal4S(b1-4)GlcNAc,-0.316
same,glycan array binding signal (z-score),Gal6S(b1-4)GlcNAc6S,2.81
same,glycan array binding signal (z-score),[1],1.03
same,glycan array binding signal (z-score),GalNAc4S6S(b1-4)GlcNAc,0.176
same,glycan array binding signal (z-score),Glc(b1-4)Glc,0.058
same,glycan array binding signal (z-score),GlcA(b1-6)Gal,0.586
same,glycan array binding signal (z-score),[2],-0.65
same,glycan array binding signal (z-score),[3],-0.896
same,glycan array binding signal (z-score),[4],-0.884
same,glycan array binding signal (z-score),[5],-0.072
same,glycan array binding signal (z-score),Kdn(a2-3)Gal(b1-3)GalNAc,2.25
same,glycan array binding signal (z-score),[6],-1.18
same,glycan array binding signal (z-score),[7],0.604
same,glycan array binding signal (z-score),[8],-0.044
same,glycan array binding signal (z-score),[9],0.369
same,glycan array binding signal (z-score),Neu5Ac(a2-3)Gal(b1-4)Glc,0.776
same,glycan array binding signal (z-score),[10],3.5
same,glycan array binding signal (z-score),[11],0.377
same,glycan array binding signal (z-score),[12],2.23
same,glycan array binding signal (z-score),[13],3.03
same,glycan array binding signal (z-score),[14],-0.325
same,glycan array binding signal (z-score),[15],-0.681
same,glycan array binding signal (z-score),[16],-0.821
same,glycan array binding signal (z-score),[17],-0.149
same,glycan array binding signal (z-score),[18],-0.614
same,glycan array binding signal (z-score),[19],-0.626
same,glycan array binding signal (z-score),[20],-1.11
same,glycan array binding signal (z-score),[21],-0.074
same,glycan array binding signal (z-score),[22],-0.169
same,glycan array binding signal (z-score),[23],-0.248
